Among all 53,000 sequences or so, about 3,700 (7%) were called active. This excerpt belongs to a sample that is enriched for actives. Values without a mark were called inactive.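 How the source made its calls: active means gene knockdowns whose robust z-score for IL-1 alpha signal is at least 2 or at most -2, so actives lie on both sides; inactive means the rest.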
assay: Components of the Cytosolic LPS Sensing Pathway: Gene Identification via Genome-wide siRNA Screen; settings: RAW264.7 macrophages, IL-1a HTRF, actives lie on both sides, screened at 100 nM (by protocol), cells primed 5 h with Pam3CSK4 first;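 further: robust z of the log signal after scaling to non-targeting control siRNA wells of the plate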
Summary of the method: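 Using IL-1a HTRF as read-out, the screen measured release from RAW264.7 cells after 48h siRNA knockdown (100 nM), 5 h Pam3CSK4 priming and 24 h cytosolic LipidA. Values were expressed relative to negative-control wells as robust z-scores.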

Going from GGUAAUGAAGGAACUGGAUTT against S100a1 to GGAGUUGCCCUCAUCUUCATT against Casp6, the z-score falls from 0.0105 to -1.59.

First: GGUGGAACUCGUCAAUAGCTT against Vat1
Second: GGUGAACAGUUGAUUUCAUTT against Smim10l2a
The z-score of the first is lower: 0.269 for the first, 1.48 for the second.

First: GGAUCACAUCGAGAAAACCTT against Utrn
Second: GCGGAAAGGCCAAACGAUUTT against Inhbb
The z-score of the first is lower: -1.57 for the first, -0.734 for the second.

Going from CCUUCUCCAUGUCAGAUCUTT against Col5a2 to GGAUACGCUUGUCCCACCATT against Mdm1, the z-score falls from 0.23 to -0.649.

First: CCAUUAUGGGAGGAAGAUUTT against Clvs2
Second: GGACAAAGAGAAUGAUGGATT against Cdc25b
The z-score of the first is higher: 0.969 for the first, -1.68 for the second.

First: GCUAAUCCCAUCUCGUCCUTT against 3110009E18Rik
Second: GGCCGAAGCAUCUUCAAGATT against Wdr24
The z-score of the first is lower: 1.15 for the first, 1.88 for the second.

First: GGAUCCCAUUAGAAAGAAATT against Cbx2
Second: GCGAUUACUACUUGAAACUTT against Fa2h
The z-score of the first is higher: 0.316 for the first, -0.384 for the second.

First: CGGAUGUGGGCAUUCGUUATT against Fbxl7
Second: GGUUUUGGGUCUAUGCUUCTT against Sde2
The z-score of the first is higher: 0.421 for the first, 0.311 for the second.

Compared with GAAAAAAAUCCGUUCCCUCTT against Mrpl33, GGAUUUUGCUCAGACGACATT against Taf1a is higher in z-score: 0.257 for the first, 0.291 for the second.

Compared with GGUUGGUAGGCUUUGGUGUTT against Notum, GGAGAAUCAUGUGAGCCUGTT against Tph1 is lower in z-score: 0.657 for the first, -0.0851 for the second.

Going from GGAGAACUUCCUAUACUAUTT against Apobec2 to GGAAAGCAAAAAGUUUCAGTT against Fam118b, the z-score falls from 0.448 to -1.14.

First: CGCAUAGAGCCUGUCCUCATT against Spink1
Second: GGUACAUAUGUGAUGACCGTT against Cdh4
The z-score of the first is lower: -1.57 for the first, -0.289 for the second.

Going from GGCGUAGGGCCAUAUCAUUTT against Olfr109 to GGUCAUGAACCUCAUCAUCTT against Nckap1l, the z-score falls from -0.117 to -0.552.

Going from GGCUGAAUAAAAUAAGUGUTT against Adra1a to CCAAAAGUGGAGAGCGACATT against Cnrip1, the z-score falls from -1.1 to -1.32.

Compared with GGAGCGAGAAGGUAAAGUCTT against Pibf1, GGGACUGGAAUUGACAUCCTT against Trpm4 is lower in z-score: 1.05 for the first, -1.38 for the second.

Going from GGGAAUUUUUGUGGGUGAATT against Bbs2 to GGAAAAACUACUCAAGGAGTT against Evi5l, the z-score rises from -0.541 to -0.0731.

First: CCUGGUUAAAGGUUAUCCATT against Commd7
Second: GGCAAGUCUGUGUGCAGAUTT against Olfr267
The z-score of the first is lower: -3.9e-05 for the first, 0.579 for the second.

Compared with CCAGGAACCUAUUGAAUCUTT against Plpp7, GGUAGAAAACAUAAAUGGUTT against Sec16a is higher in z-score: 1.15 for the first, 1.71 for the second.

First: GGCCAUGGUUAAACCAUAUTT against Pdcl2
Second: GGACCUAUACAAGGGAGGUTT against Il1f10
The z-score of the first is lower: 0.791 for the first, 1.17 for the second.

First: GGUGUUUUCUGUGCUGUGATT against Klhdc3
Second: GCCAAUAAUUGUCACACAUTT against Adgrg3
The z-score of the first is lower: -1.55 for the first, 1.94 for the second.

First: GGACUUGGGUUUCAAUUCCTT against Ddx27
Second: GCAGUCUUCCCUCAUCCUUTT against Cox8a
The z-score of the first is lower: -0.876 for the first, 1.74 for the second.

Compared with GGCAGUAAAUAGUAAGAAATT against Ccr9, GGAGUGGUGUGUCAUUGAUTT against Impact is higher in z-score: -0.716 for the first, -0.663 for the second.

First: GCACAACAUCCCAGAUAAATT against Ankrd55
Second: GCCAGGCAAAUUACAUCGCTT against Shroom1
The z-score of the first is higher: 0.338 for the first, 0.303 for the second.

Going from CCUGCACUACUGGAUUGGATT against Vill to GCUCCAUUAUGCCAGACUATT against Madcam1, the z-score rises from 0.265 to 0.8.

First: GGAUAAUGAAGAAUGCCAATT against Abca4
Second: GGUCAUCAACGUGCUAGAGTT against Nucb1
The z-score of the first is higher: -0.533 for the first, -1.3 for the second.

Compared with GGAUGCAUGAGAAAUGUUATT against Tbc1d14, GGUAUAAGUUGGCAAGAUCTT against Cry2 is higher in z-score: -0.0572 for the first, 0.849 for the second.

Going from GGUCACAUUUAAUGUCACATT against Itgam to GGACAAUCAGUACCUUAACTT against Tex9, the z-score rises from -0.789 to -0.375.

First: GGAAGGUUUCGCUUUGAAUTT against Tarm1
Second: GGCUCAGAUUUUGUGAUUCTT against Olfr894
The z-score of the first is higher: -0.469 for the first, -1.44 for the second.

Compared with GGACUUUUUCACUUUCAAATT against Ugt1a5, CGCCACACACCAUCACAUUTT against Scap is higher in z-score: -0.198 for the first, -0.0743 for the second.

Going from GCUAACCAUGUGACAAUAATT against Timm8a1 to GGCCCAGCAGACAACUUUATT against Sgca, the z-score rises from -1.39 to 0.797.

First: CCUCCGGAGUAUAAACAAUTT against Nr1i3
Second: GAAGAGGGCACCUAGUUUCTT against Cox7b
The z-score of the first is lower: 0.21 for the first, 0.249 for the second.

Compared with GCCACGAAGGUACUAUGUATT against Tbce, GGUUACCACACUAUGUUACTT against Tbc1d2b is higher in z-score: 0.176 for the first, 0.454 for the second.

First: GGAAAAGUCCAAGUUUGAATT against Hmgb2
Second: GGAGAUAAUCCUGAAUGGCTT against Hsd3b6
The z-score of the first is higher: -0.104 for the first, -1.18 for the second.

First: GGCCAAAAGGUUGAGCAGUTT against Nsun2
Second: GCUUUUAGGCCUCCAAAAGTT against Lmnb2
The z-score of the first is lower: 0.311 for the first, 1.15 for the second.

Going from GGAGAAACUGGCAGACCUUTT against Washc3 to GCCUUCAGGACGAUUUAUUTT against Pla2g7, the z-score rises from -0.388 to 1.19.

Compared with GCGAAAUCUUUGUCACUAATT against Sertad4, GGAAGUAUUUGAUCAUGGATT against Smarca5 is lower in z-score: -0.201 for the first, -0.465 for the second.

Going from GGAAAGGUAAUGCAUCACATT against Rev3l to GGCUGAAGAUCACCAAGAATT against Neurl1a, the z-score rises from -1.68 to -0.869.

Compared with CGGAAUCAUUCGGAAUGAGTT against Capza3, CGUGAUCCCACAGAUGUAGTT against Csrp3 is higher in z-score: -1.01 for the first, -0.649 for the second.

Compared with GGGAGGUGUCUUUACGUCUTT against Neto1, GCUGCACGAUCGGAAUGGUTT against Ssh1 is higher in z-score: -0.773 for the first, -0.678 for the second.

Compared with GGUUUUUGCUGAGUCUUGCTT against Olfr299, GGAAAAGAAAGCAAAGAGATT against Dach1 is lower in z-score: 0.00611 for the first, -1.15 for the second.

Going from GCUACAGCAGACAUAGAAATT against Sparcl1 to GGUUGGAAUUGUGCAAUAATT against Fbxo48, the z-score rises from 0.0109 to 0.164.

First: GGACAUUUAUCCCAUGACATT against Coro2b
Second: GGAAUUCAAUGACGUGUACTT against Mapk14
The z-score of the first is higher: 0.814 for the first, 0.493 for the second.

Sequence CCGUAUUUGUGCUGUGUCUTT against Olfr275 has a z-score of -1.53.

In the case of GGGUGACCUAAUCCAGUGUTT against Neurog3, the z-score is reported as 2.5 (active).
For GCUUCUGUUCGUUACGUCCTT against Ndufc2, the z-score was 2.55 (active).
In the case of GGCAAAGUUGCCAGAUGAATT against Mettl23, the z-score is reported as 2.42 (active).
For GGCUGAAAAAAGUGGAGAATT against Sh3bgr, the z-score was 2.12 (active).
With GGUAAGGAAAACAAAUAUGTT against En1 the z-score was 2.13 (active).
For GCAGUGUCGCAUUACAUCGTT against Sec16a, the z-score was 3.45 (active).
With UAUUCUAUCCGAACACCUUTT against Gm4884 the z-score was 2.19 (active).
With GCUCGAUGUGAACUGCUAGTT against Ankrd9 the z-score was 2.12 (active).
With GGUUUAAUGUUAUAUACGGTT against Olfr606 the z-score was 2.43 (active).
With GGUGCUGAUUGACCUAACATT against Wdtc1 the z-score was -2.24 (active).
In the case of GGAAGUGGAGGAAAAGAAGTT against Pdcd7, the z-score is reported as -2.52 (active).
For GGUGCUUAUACUUCUUUGUTT against Sgcz, the z-score was -2.42 (active).
With GGCACUCAGAAAUAUUCAGTT against Nap1l3 the z-score was 3.84 (active).
For GGAUACCCUGCUUCCAAAATT against Hpd, the z-score was 2.23 (active).
For CGGACUAUUGGAGACCAACTT against Gpsm2, the z-score was 2.16 (active).
In the case of CCCUUGAUUACACCACAGUTT against Cfc1, the z-score is reported as -2.6 (active).
For GGAAUAUUCUCUCAUCACATT against Mmachc, the z-score was -2.07 (active).
With GGAGGAAGAAGACUCAGAATT against Prkag2 the z-score was 3.46 (active).
With GGGAGAAAUGCCUUUAGUCTT against Erfe the z-score was 3.79 (active).
With GGAACUUCGUCAGUACAUUTT against Setdb1 the z-score was 5.77 (active).
For GGAAAUCCUGAAGUUUCCUTT against Grk5, the z-score was 4.41 (active).
In the case of GGCUUACUUGAAGCAUUUATT against Plcb4, the z-score is reported as 2.13 (active).
For GGAAAUGUUUACCUGCCAUTT against Zfp512, the z-score was 2.32 (active).

From PubChem BioAssay AID1508600 (Functional Genomics Laboratory (NCATS/FGL), 2020)
